Unmarked numbers belong to inactive results. Results filed as inconclusive are left out. Activity calls are given as the source filed them. Unless noted, calls follow the shape of the dose curve; as a rule, active = well fitted curve in the direction sought with a large enough effect in the repeat runs; inconclusive = weak or mixed curves; inactive = no such curve, though single readings can be large; an effect the other way counts as inactive or inconclusive.

A short description of assay [1]: qHTS assay to identify small molecule agonists of the TGF-beta/Smad signaling pathway - cell viability counter screen (AID 1346829). Also: top concentration of the series differs between compounds; nearly all actives have a fitted effect of over 45% in size. The note with it: SBE-bla HEK293T viability, CellTiter-Glo luminescence, 5 h; series mostly up to 76.8 µM. In short, it runs like this: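 Same-well cytotoxicity: CellTiter-Glo added after the 2 hr room-temperature beta-lactamase substrate step, luminescence measured 30 min later; cells had 5 hr of compound at 37 C.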

A short description of assay [2]: qHTS assay to identify small molecule agonists of the TGF-beta/Smad signaling pathway (AID 1346859; active = well fitted activation curve with a large enough effect in the signal ratio in the repeat runs, not every such curve was filed as active; the % refers to the signal ratio). As to conditions: SBE-bla HEK293T, TGF-beta/Smad beta-lactamase reporter, 5 h; series mostly up to 76.8 µM. Put shortly:
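HEK 293T cells stably carrying a beta-lactamase reporter driven by the Smad binding element were seeded overnight, exposed to DMSO-dissolved compounds for 5 hr at 37 C, 5% CO2, then loaded with FRET substrate for 2 hr at room temperature.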
(In general: qHTS replaces the single test concentration by a dilution series.)

The target in assay [3] is Thyrotropin-releasing hormone receptor (Homo sapiens) (UniProt P34981). Description: qHTS assay to identify small molecule antagonists of the thyrotropin-releasing hormone receptor (TRHR) signaling pathway (AID 1346877; active = well fitted inhibition curve with a large enough effect in the repeat runs, not every such curve was filed as active). The note with it: TRHR-HEK293, TRH-induced calcium fluorescence, antagonist mode; series mostly up to 51.3 µM. In short, it runs like this: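 Antagonism is measured as suppression of the calcium response to 1 nM TRH in TRHR-HEK293 cells that have been dye-loaded for 2 h at 37 °C after overnight plating. Each compound is tested at 15 concentrations in triplicate.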

Assay [4] shares this target. The experiment in a line: qHTS assay to identify small molecule agonists of the thyrotropin-releasing hormone receptor (TRHR) signaling pathway (AID 1346891; calls by dose curve). The note with it: TRHR-HEK293 calcium fluorescence, agonist mode; series mostly up to 57.6 µM. Put shortly:
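TRHR-expressing HEK293 cells were plated 18 h at 37 °C/5% CO2, loaded with calcium dye 2 h at 37 °C, then given compound in DMSO; fluorescence was read kinetically for 3 min at 1 s intervals.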

Assay [5] in a line: Human pregnane X receptor (PXR) small molecule agonists, qHTS cell viability counter screen (AID 1346977). Also: nearly all actives have a fitted effect of over 50% in size. The note with it: PXR-Luc HepG2 viability, CellTiter-Fluor, 24 h; series mostly up to 92.4 µM. In short, it runs like this:
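PXR-Luc HepG2 cells in medium with 5% charcoal-stripped FBS were pre-incubated 5hr, then exposed to compounds for 24hr at 37C. Viability was read in the same wells by CellTiter-Fluor fluorescence, reagent added after 23hr with a 1hr incubation.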

A short description of assay [6]: Caspase-3/7 induction in HepG2 cells by small molecules, qHTS assay (AID 1346978). Also: nearly all actives have a fitted effect of over 15% in size. The note with it: HepG2 caspase-3/7 activation, Caspase-Glo luminescence, 17 h; series mostly up to 92.4 µM. In short, it runs like this:
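Wild-type HepG2 cells (2,000/well) were settled 5 h at 37 C, 5% CO2, then exposed to compounds in DMSO for 17 h. Caspase-3/7 activity was read by luminescence 30 min after adding Caspase-Glo 3/7 reagent at room temperature.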

A short description of assay [7]: Caspase-3/7 induction in CHO-K1 cells by small molecules, qHTS cell viability counter screen (AID 1346979). Also: nearly all actives have a fitted effect of over 35% in size. As to conditions: CellTiter-Fluor fluorescence, 17 h; series mostly up to 92.4 µM. Put shortly: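 Wild-type CHO-K1 cells were seeded at 1,500 per well, rested 5hr at 37 C, then exposed to compounds in DMSO. After 16hr, CellTiter-Fluor reagent was added and fluorescence read 1hr later as the viability measure.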

A short description of assay [8]: Caspase-3/7 induction in HepG2 cells by small molecules, qHTS cell viability counter screen (AID 1346981). Also: nearly all actives have a fitted effect of over 30% in size. As to conditions: CellTiter-Fluor fluorescence, 17 h; series mostly up to 92.4 µM. Put shortly: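 Cell viability is measured as a cytotoxicity counter screen alongside the Caspase-Glo 3/7 readout in identical wells. Wild-type HepG2 cells are treated with test compounds for 16 hr at 37 C before CellTiter-Fluor addition and a 1-hr incubation.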

Assay [9] concerns the target Cytochrome P450 2D6 (Homo sapiens) (UniProt P10635). Description: Cytochrome P450 Family 2 Subfamily D Member 6 (CYP2D6) small molecule antagonists: luciferase reporter qHTS assay (AID 1671196). Also: nearly all actives have a fitted effect of over 50% in size. The note with it: P450-Glo CYP2D6 enzyme assay, luciferin luminescence, 1 h; series mostly up to 115 µM. Put shortly:
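Enzyme and proluciferin substrate were first combined with test chemical for 10 min at room temperature. Adding NADPH regeneration solution started a 1 h reaction, stopped with luciferin detection reagent and read by luminescence 20 min later.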
Background: A reporter such as luciferase makes a cellular process visible.

For assay [10], the target named is Cytochrome P450 2C19 (Homo sapiens) (UniProt P33261). Description: Cytochrome P450 Family 2 Subfamily C Member 19 (CYP2C19) small molecule antagonists: luciferase reporter qHTS assay (AID 1671197). Also: nearly all actives have a fitted effect of over 65% in size. Also: potency is read from the fitted curve at half-maximal effect. As to conditions: P450-Glo CYP2C19 enzyme, luciferin luminescence, 1 h; series mostly up to 115 µM. Put shortly: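 Quantitative high-throughput screen of the Tox21 library using CYP2C19 with proluciferin substrate. Reaction: NADPH regeneration, 37C, 1 h, after 10 min compound preincubation at room temperature. Readout: luminescence.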

Assay [11] concerns the target Cytochrome P450 2C9 (Homo sapiens) (UniProt P11712). The experiment in a line: Cytochrome P450 Family 2 Subfamily C Member 9 (CYP2C9) small molecule antagonists: luciferase reporter qHTS assay (AID 1671198). Also: nearly all actives have a fitted effect of over 50% in size. Also: potency is read from the fitted curve at half-maximal effect. As to conditions: P450-Glo CYP2C9 enzyme assay, luciferin luminescence; series mostly up to 115 µM. In short, it runs like this: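 CYP2C9 activity was measured with a P450-Glo proluciferin substrate. Enzyme–substrate mix was held with compound for 10 min at room temperature, then NADPH regeneration solution was added for 1 h at 37C. Luciferin product was read as luminescence.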

Assay [12] addresses Cytochrome P450 1A2 (Homo sapiens) (UniProt P05177). The experiment in a line: Cytochrome P450 Family 1 Subfamily A Member 2 (CYP1A2) small molecule antagonists: luciferase reporter qHTS assay (AID 1671199). Also: nearly all actives have a fitted effect of over 50% in size. Also: potency is read from the fitted curve at half-maximal effect. The note with it: P450-Glo CYP1A2 enzyme, luciferin luminescence, 1 h; series mostly up to 115 µM. Put shortly: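 Compounds were incubated with CYP1A2 and a luminogenic proluciferin substrate for 10 min at room temperature before the reaction was started with NADPH regeneration solution. After 1 h, detection reagent was added and light output, proportional to CYP activity, was recorded.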

The target of assay [13] is Voltage-gated inwardly rectifying potassium channel KCNH2 (Homo sapiens) (UniProt Q12809). Description: Human Ether-a-go-go-Related Gene (hERG) channel small molecule antagonists: fluorescence cell-based qHTS assay (AID 1671200). As to conditions: hERG-U2OS cells, FluxOR thallium flux fluorescence; series mostly up to 76.8 µM. In short, it runs like this:
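U2OS cells expressing the channel were plated at 1000 cells/well, incubated overnight at 37 C, then loaded with FluxOR II thallium-sensitive dye for 1 h at room temperature in the dark, with a further 10 min at room temperature before stimulation.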

Assay [14] deals with Cytochrome P450 3A4 (Homo sapiens) (UniProt P08684). The experiment in a line: Cytochrome P450 Family 3 Subfamily A Member 4 (CYP3A4) small molecule antagonists: luciferase reporter qHTS assay (AID 1671201). Also: nearly all actives have a fitted effect of over 50% in size. As to conditions: P450-Glo CYP3A4 enzyme, luciferin luminescence, 1 h; series mostly up to 115 µM. In short, it runs like this:
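P450-Glo CYP3A4 system with proluciferin substrate; compounds preincubated 10 min RT with enzyme-substrate mix, then NADPH regeneration added for 1 h RT. Detection reagent 20 min, luminescence read as relative luminescence units.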

Assay [15] concerns the target Nuclear receptor subfamily 1 group I member 2 (Homo sapiens) (UniProt O75469). Description: Human pregnane X receptor (PXR) small molecule agonists, qHTS assay (AID 1346982). Also: nearly all actives have a fitted effect of over 35% in size. As to conditions: PXR-Luc HepG2, CYP3A4 luciferase reporter, 24 h; series mostly up to 92.4 µM. In short, it runs like this:
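Cells: HepG2 stably carrying PXR-Luc. Medium held 5% charcoal-stripped FBS. Compounds in DMSO added after 5 hr plating, incubated 24 hr, then luminescence quantified with ONE-Glo.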

Assay [16] addresses Nuclear receptor subfamily 1 group I member 2 (Rattus norvegicus) (UniProt Q9R1A7). Description: Rat pregnane X receptor (rPXR) activation by small molecules, qHTS assay (AID 1346983). Also: nearly all actives have a fitted effect of over 20% in size. As to conditions: rPXR luciferase reporter cells, One-Glo luminescence, 24 h; max activation: stronger effect = higher value. In short, it runs like this:
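Cell-based rPXR luciferase reporter assay, 2,000 cells per well, rested 5hr at 37 C before compound addition in DMSO, then 24 hr at 37 C. One-Glo reagent was added and luminescence read after 30 min at room temperature.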

The target of assay [17] is Nuclear receptor subfamily 1 group I member 2 (Homo sapiens) (UniProt O75469). Description: CYP3A4 induction through human pregnane X receptor (PXR) by small molecules, qHTS assay (AID 1346984). Also: nearly all actives have a fitted effect of over 40% in size. The note with it: DPX-2 HepG2 PXR, CYP3A4-luciferin luminescence, 24 h; series mostly up to 46.1 µM. Put shortly: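 Quantitative HTS in DPX-2 cells, i.e. HepG2 transfected with PXR response element and CYP3A4-promoter luciferase. Compounds in DMSO incubated 24hr at 37C; then P450-Glo CYP3A4 substrate, 3uM final, 3hr; One-Glo luminescence.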

For assay [18] the target is unchanged. The experiment in a line: Human pregnane X receptor (PXR) activation by small molecules, qHTS assay (AID 1346985). Also: nearly all actives have a fitted effect of over 40% in size. The note with it: DPX-2 HepG2 CYP3A4-luciferase, 24 h; series mostly up to 38.3 µM. Put shortly: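 DPX-2 cells (HepG2 co-transfected with a PXR response element and a CYP3A4-promoter luciferase construct) were seeded at 2,000 per well, rested 5 hr at 37C, then exposed to DMSO-dissolved compounds for 24 hr. Activation was read as luciferase luminescence.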

Assay [19] is described as follows: Caspase-3/7 induction in CHO-K1 cells by small molecules, qHTS assay (AID 1346980). Also: nearly all actives have a fitted effect of over 15% in size. As to conditions: CHO-K1 caspase-3/7 induction, Caspase-Glo luminescence, 17 h; series mostly up to 92.4 µM. Put shortly: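 Wild-type cells were seeded at 1,500 per well and settled 5 hr at 37 C, 5% CO2, then exposed to DMSO-dissolved compounds for 17 hr. Caspase-Glo 3/7 reagent was added, and luminescence was read after 30min at room temperature.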
% is scaled to controls: 0 for no effect and ±100 for the full control effect.

Chain of Cytochrome P450 2D6 (Homo sapiens) (P10635 whole entry, looked up): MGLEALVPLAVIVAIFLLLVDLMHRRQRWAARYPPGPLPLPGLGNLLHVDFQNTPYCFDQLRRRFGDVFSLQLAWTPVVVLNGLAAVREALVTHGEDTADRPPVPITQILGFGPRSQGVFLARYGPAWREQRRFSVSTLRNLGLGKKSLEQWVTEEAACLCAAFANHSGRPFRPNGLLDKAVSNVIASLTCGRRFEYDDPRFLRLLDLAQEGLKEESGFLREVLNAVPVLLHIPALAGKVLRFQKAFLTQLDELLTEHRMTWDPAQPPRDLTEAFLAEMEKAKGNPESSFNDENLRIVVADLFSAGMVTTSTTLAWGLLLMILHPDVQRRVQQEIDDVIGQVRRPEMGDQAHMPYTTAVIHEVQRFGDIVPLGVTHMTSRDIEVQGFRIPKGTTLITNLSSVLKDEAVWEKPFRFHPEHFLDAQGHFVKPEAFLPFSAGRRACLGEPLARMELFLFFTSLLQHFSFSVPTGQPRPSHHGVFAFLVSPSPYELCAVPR
Chain of Nuclear receptor subfamily 1 group I member 2 (Homo sapiens) (O75469 whole entry, looked up): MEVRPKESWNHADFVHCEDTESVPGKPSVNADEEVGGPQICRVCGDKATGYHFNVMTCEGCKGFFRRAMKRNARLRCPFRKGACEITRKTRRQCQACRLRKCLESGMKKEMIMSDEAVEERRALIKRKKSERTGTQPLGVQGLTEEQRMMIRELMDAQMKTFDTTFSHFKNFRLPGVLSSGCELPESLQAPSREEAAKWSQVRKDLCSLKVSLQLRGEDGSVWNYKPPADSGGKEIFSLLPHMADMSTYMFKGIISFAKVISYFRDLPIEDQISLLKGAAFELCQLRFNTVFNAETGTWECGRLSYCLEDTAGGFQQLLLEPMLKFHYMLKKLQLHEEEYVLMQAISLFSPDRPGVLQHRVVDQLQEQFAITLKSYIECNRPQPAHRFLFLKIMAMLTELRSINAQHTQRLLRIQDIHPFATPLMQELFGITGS
Chain of Cytochrome P450 1A2 (Homo sapiens) (P05177 whole entry, looked up): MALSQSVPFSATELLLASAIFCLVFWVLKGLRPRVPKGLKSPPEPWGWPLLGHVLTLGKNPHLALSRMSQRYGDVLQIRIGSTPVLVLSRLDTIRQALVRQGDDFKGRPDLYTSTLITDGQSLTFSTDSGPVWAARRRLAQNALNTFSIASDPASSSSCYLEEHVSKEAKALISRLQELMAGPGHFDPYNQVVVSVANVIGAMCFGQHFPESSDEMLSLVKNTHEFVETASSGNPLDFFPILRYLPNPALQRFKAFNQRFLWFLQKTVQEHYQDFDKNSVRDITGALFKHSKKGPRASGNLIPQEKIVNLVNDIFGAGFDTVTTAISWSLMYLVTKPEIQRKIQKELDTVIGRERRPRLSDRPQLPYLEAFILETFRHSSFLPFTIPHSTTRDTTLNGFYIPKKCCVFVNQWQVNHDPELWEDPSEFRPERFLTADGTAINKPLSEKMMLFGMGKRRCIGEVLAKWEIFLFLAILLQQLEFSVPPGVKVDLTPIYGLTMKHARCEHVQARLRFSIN
Chain of Thyrotropin-releasing hormone receptor (Homo sapiens) (P34981 whole entry, looked up): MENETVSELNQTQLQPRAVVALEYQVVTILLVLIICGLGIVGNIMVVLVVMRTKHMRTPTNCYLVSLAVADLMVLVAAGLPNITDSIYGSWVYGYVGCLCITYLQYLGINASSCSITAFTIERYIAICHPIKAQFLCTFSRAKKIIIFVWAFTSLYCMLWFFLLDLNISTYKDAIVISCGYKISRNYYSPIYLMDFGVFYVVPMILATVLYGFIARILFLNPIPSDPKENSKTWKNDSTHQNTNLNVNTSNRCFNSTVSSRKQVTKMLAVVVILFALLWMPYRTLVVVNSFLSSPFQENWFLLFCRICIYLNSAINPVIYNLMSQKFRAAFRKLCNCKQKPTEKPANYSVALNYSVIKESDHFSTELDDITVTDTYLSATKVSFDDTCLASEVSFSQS
Chain of Cytochrome P450 2C19 (Homo sapiens) (P33261 whole entry, looked up): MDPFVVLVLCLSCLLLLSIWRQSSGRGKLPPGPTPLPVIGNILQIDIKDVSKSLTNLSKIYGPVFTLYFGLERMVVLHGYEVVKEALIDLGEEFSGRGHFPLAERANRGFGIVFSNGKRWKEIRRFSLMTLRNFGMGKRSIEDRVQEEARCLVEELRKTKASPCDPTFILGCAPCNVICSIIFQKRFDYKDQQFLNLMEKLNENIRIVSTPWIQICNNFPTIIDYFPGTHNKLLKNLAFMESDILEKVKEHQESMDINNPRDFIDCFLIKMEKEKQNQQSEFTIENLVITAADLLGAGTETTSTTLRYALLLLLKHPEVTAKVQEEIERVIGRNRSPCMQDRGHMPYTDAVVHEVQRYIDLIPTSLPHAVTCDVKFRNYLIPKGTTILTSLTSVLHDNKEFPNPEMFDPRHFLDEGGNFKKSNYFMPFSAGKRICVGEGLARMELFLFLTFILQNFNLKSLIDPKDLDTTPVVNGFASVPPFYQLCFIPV
Chain of Cytochrome P450 3A4 (Homo sapiens) (P08684 whole entry, looked up): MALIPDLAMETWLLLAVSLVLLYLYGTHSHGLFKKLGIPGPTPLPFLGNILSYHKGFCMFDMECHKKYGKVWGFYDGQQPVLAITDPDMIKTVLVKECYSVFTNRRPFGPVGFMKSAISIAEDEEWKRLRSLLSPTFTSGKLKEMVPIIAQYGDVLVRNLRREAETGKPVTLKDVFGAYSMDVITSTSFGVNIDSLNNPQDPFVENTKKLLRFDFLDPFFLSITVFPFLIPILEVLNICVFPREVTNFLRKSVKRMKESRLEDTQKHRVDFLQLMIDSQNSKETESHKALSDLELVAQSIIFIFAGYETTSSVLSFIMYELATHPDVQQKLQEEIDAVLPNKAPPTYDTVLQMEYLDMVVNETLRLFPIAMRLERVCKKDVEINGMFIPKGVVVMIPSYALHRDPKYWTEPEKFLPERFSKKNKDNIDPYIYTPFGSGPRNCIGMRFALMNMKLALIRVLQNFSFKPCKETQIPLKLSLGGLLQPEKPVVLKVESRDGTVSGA
Chain of Voltage-gated inwardly rectifying potassium channel KCNH2 (Homo sapiens) (Q12809 whole entry, looked up): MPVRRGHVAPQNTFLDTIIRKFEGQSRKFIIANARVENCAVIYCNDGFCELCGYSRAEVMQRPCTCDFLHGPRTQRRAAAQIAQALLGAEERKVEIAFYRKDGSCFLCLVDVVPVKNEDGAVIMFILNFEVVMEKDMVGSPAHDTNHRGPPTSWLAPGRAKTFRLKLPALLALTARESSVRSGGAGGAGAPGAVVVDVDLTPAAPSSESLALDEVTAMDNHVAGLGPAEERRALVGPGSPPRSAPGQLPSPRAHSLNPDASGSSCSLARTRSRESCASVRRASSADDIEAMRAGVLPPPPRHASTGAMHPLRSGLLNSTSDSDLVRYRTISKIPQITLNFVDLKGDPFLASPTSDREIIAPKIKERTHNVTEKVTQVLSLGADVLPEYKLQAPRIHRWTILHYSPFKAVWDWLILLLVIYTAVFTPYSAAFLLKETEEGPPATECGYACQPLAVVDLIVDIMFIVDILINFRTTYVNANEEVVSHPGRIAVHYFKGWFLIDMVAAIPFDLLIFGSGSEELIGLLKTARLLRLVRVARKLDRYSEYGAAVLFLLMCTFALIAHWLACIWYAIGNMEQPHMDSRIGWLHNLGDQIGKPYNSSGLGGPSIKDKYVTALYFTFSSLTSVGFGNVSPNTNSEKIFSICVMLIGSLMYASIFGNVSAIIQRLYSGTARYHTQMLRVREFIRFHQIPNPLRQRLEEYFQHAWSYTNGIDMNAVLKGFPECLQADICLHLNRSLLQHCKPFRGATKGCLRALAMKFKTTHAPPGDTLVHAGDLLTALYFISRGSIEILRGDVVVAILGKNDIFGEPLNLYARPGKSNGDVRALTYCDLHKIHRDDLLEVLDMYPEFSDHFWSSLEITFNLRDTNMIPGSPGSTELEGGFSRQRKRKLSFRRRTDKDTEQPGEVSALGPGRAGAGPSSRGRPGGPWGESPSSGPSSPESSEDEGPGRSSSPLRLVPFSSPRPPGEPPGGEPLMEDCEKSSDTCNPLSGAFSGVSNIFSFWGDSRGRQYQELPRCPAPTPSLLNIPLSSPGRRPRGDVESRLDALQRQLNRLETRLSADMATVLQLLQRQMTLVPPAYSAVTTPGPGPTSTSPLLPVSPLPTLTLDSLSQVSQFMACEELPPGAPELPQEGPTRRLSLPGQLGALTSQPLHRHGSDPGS
Chain of Cytochrome P450 2C9 (Homo sapiens) (P11712 whole entry, looked up): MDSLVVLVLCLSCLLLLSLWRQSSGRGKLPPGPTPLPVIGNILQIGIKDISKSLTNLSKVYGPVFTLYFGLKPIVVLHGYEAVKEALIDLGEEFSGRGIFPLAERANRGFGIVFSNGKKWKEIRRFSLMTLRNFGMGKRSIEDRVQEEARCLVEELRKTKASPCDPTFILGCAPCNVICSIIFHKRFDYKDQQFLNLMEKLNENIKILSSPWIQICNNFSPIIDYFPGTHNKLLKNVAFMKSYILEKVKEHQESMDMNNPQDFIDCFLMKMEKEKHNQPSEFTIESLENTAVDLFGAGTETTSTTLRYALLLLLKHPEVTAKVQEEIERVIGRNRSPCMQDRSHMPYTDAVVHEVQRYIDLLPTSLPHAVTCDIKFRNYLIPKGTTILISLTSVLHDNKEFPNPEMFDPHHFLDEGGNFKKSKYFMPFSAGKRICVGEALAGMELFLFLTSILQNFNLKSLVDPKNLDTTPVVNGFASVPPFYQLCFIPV
Chain of Nuclear receptor subfamily 1 group I member 2 (Rattus norvegicus) (Q9R1A7 whole entry, looked up): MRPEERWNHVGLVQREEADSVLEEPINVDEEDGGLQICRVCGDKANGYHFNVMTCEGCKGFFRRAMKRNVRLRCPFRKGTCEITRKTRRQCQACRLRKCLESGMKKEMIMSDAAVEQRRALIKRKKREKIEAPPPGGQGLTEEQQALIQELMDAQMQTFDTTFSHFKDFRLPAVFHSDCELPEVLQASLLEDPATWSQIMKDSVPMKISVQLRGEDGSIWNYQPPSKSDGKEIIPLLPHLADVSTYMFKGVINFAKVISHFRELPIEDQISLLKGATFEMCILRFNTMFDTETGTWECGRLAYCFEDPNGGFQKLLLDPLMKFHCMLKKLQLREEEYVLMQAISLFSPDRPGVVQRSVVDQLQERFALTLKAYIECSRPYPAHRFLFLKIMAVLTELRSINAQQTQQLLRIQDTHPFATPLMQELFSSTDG

On to `C=CCCCCCCCCCCC`, for which the activity change, negative = cytotoxicity in assay [1] was -3.69% [at 6.97 µM]; in assay [5], -1.17% [at 8.39 µM]; in assay [7], -0.387% [at 8.39 µM]; in assay [8], 0.644% [at 8.39 µM]. The activation in assay [2] was -3.71% [at 6.97 µM]; in assay [4] it was -0.423% [at 5.23 µM]. For the same molecule, the activity, negative = inhibition in [3] is 4.06% [at 4.65 µM]. Further, the caspase activation in assay [6] was -1.35% [at 8.39 µM]. In addition, the activity change, negative = inhibition in assay [9] was -22.8% [at 10.5 µM]; in assay [10], 11.6% [at 10.5 µM]; in assay [11], -1.77% [at 10.5 µM]; in [12], -6.04% [at 10.5 µM]; in [13], 6.79% [at 6.97 µM]; in assay [14], 4% [at 10.5 µM].
`CC(C)SCc1ccco1`: the molecule was classed as inactive in assay [1], in [2], in [3], in assay [4] and in assay [6]. For the same molecule, the Potency entry in [5], in assay [7], in assay [15], in assay [9], in [10] and in [11] was “inactive” in each case. Besides, the Potency result in assay [12], in assay [13] and in [14] was “inactive” throughout.
Take `C1=C\CC/C=C\CC/1`: the molecule was classed as inactive in [1], in [2], in assay [3], in assay [4] and in [6]. Besides, the Potency entry in [5], in assay [7], in assay [8], in [9], in assay [10] and in [12] was “inactive” in each case. Besides, the Potency entry in assay [13] and in [14] was “inactive” in each case.
With `CC(C)COC(=O)CCCCC(=O)OCC(C)C`, the result in assay [1], in [2], in assay [3], in [4] and in [6] was inactive. The Potency result in assay [5], in assay [7], in assay [8], in [15], in assay [9] and in assay [10] was “inactive” throughout. The Potency result in [13] and in [14] was “inactive” each time. In addition, the Potency in [11] is 22.4 µM (active); in assay [12], 39.9 µM (active).
Take `O=c1[nH]c(=O)c2[nH]c(=O)[nH]c2[nH]1`: the activity change, negative = cytotoxicity was -0.0048% [at 6.97 µM] in [1], -1.5% [at 8.39 µM] in [5], 4.37% [at 8.39 µM] in assay [7] and 2.67% [at 8.39 µM] in [8]. Also, the activation in assay [2] is -2.44% [at 6.97 µM]; in assay [4], 0.501% [at 5.23 µM]; in assay [15] it was -5.05% [at 8.39 µM]. In addition, the activity, negative = inhibition in [3] was 0.0155% [at 4.65 µM]. The caspase activation in assay [6] is -0.796% [at 8.39 µM]. Also, the max activation in assay [16] is -2.16%. For the same molecule, the call in [17] was inactive. Besides, the Potency result in assay [18] is “inactive”. The activity change, negative = inhibition is -9.18% [at 10.5 µM] in [9]; -2.11% [at 10.5 µM] in [10]; 10.1% [at 10.5 µM] in assay [11]; -28.5% [at 10.5 µM] in assay [12]; -12.8% [at 6.97 µM] in [13]; 20% [at 10.5 µM] in assay [14].
With `CC1CCC(C(C)(C)S)C(=O)C1` (stereo unspecified), the molecule was classed as inactive in assay [1], in assay [2], in assay [3], in assay [4], in assay [6] and in [19]. For the same molecule, the Potency entry in [5], in [7], in [12] and in assay [13] was “inactive” throughout. Besides, the Potency in assay [10] was 79.6 µM (active); in assay [11], 39.9 µM (active).

Values taken from PubChem BioAssay (Tox21).
